Laboratory results: PubChem BioAssay AID1851 (National Center for Advancing Translational Sciences (NCATS), 2009)
Where “and” joins values, the source holds several entries; their conditions need not be identical. Equal entries are not always repeated. In all, about 16,000 compounds went through this assay and about 5,700 (36%) were called active. Roughly 24% stayed inconclusive and do not appear here. The call rests on the fitted dose curve; in most records, active means well fitted curve in the direction sought with a large enough effect; inconclusive means small, poorly fitted or top-dose-only effect, or effect the other way; inactive means no such curve, though single readings can be large or run the other way. This is one part of the list.

The compounds below were run against Cytochrome P450 1A2 (Homo sapiens) (UniProt P05177) (assay: Cytochrome panel assay with activity outcomes). Settings: recombinant CYP, pro-luciferin dealkylation, luminescence, p450-cyp1a2; series mostly up to 57.1 µM; activity, negative = inhibition: at the top concentration.
On the % scale 0 is the no-effect control and ±100 the full control effect.

Sequence of Cytochrome P450 1A2 (Homo sapiens) (P05177 whole entry, looked up): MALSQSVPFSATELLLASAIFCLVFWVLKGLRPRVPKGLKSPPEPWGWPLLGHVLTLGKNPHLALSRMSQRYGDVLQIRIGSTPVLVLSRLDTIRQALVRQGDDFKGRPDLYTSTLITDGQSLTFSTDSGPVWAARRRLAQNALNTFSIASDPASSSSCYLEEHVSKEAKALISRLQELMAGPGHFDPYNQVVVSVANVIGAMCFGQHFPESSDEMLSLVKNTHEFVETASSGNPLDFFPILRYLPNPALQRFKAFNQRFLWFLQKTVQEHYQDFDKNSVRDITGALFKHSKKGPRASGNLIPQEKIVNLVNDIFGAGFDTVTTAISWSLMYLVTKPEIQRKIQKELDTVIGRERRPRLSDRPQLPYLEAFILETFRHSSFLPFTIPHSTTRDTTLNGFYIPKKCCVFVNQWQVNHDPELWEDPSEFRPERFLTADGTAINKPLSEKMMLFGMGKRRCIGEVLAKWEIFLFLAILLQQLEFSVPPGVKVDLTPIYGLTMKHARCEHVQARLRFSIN

activity, negative = inhibition, inactive:
COc1cc(/C=C(/NC(=O)c2ccccc2Cl)C(=O)O)cc(OC)c1OC -2.92%
Cc1ccc(-c2nnn(CC(=O)N(c3ccccc3)C(C(=O)NCC3CCCO3)c3ccc(Cl)cc3)n2)cc1 (configuration not stated) 9.48%
CCOC(=O)N1CCN(C(=O)c2cnc3n(c2=O)CCS3)CC1 5.62%
Cc1ccc(S(=O)(=O)CCc2nnc(NC(=O)COc3cccc(C)c3)s2)cc1 7.38%
Cc1ccc(OC(=O)c2ccc(N3CCOCC3)c([N+](=O)[O-])c2)cc1 -58.9%
CC(C)CN(CC(C)C)S(=O)(=O)N1CCC(C(=O)NCc2ccc(F)cc2)CC1 -7.94%
COCCCn1nnnc1SCC(=O)N1CCCC1 -21.8%
CCOc1cc(CNCCCN2CCOCC2)cc(Br)c1OCC(=O)Nc1cccc(C(F)(F)F)c1 -15.4%
O=C(c1cccc(F)c1)N1CCC2(CCN(Cc3cc(C(F)(F)F)cc(C(F)(F)F)c3)CC2)CC1 -5.54%
C/C(CCN1CCCCc2nc(C)c(C)cc21)=N\O[C@@H](C)c1cn([C@H](CO)Cc2ccccc2)nn1 -1.07% [at 11.4 µM] and -1.23% [at 11.4 µM]
COc1ccc(S(=O)(=O)N(CC(=O)NCC2CCCO2)c2ccc(F)cc2)cc1OC (configuration not stated) 0.0002%
COc1ccc([N+](=O)[O-])cc1COc1ccc2c(-c3ccccc3)cc(=O)oc2c1 -13.8%
C=CCNC(=O)c1onc(CSc2ccc(F)cc2)c1C(=O)O -2.62%
CCOC(=O)C1(C(=O)O)NC(=O)CC1c1ccccc1 (configuration not stated) -14.7%
Cc1cc(C)c(-c2cc([C@H](C)O/N=C3/[C@H]4OC4[C@@H](O)[C@H]4[C@H]3CCn3c(=O)n(-c5ccccc5)c(=O)n34)on2)c(C)c1 (some centres not stated) -8.09% [at 11.4 µM]
O=C1[C@H]2CCn3c(=O)n(-c4ccccc4)c(=O)n3[C@H]2[C@H](O)[C@H]2O[C@@H]12 -2.61% [at 11.4 µM]
Cc1ccc(S(=O)(=O)NC(=O)NN2C[C@H]3CCC[C@@H]3C2)cc1 -0.685% [at 25.6 µM]
CO[C@H]1COC(=O)[C@H]2CCCN2C(=O)C/C=C\[C@@H](C)[C@H](OC)COC(=O)C/C=C\[C@@H]1C 1.68% [at 11.4 µM]
CCCCC#Cc1nc(N)c2ncn([C@@H]3O[C@@H](C(=O)NCC)[C@H](O)[C@@H]3O)c2n1 -3.78%
O=C(CN1C(=O)NC2(CCCCCC2)C1=O)N1CCN(S(=O)(=O)c2ccc(Cl)cc2)CC1 -8.91%
O=C1CCCC=C1[C@H](CCc1ccccc1)OC(=O)c1ccc(Br)cc1 -1.62% [at 11.4 µM]
CCC(C)(NC(=O)c1ccccn1)C(=O)NC1CCCCC1 (configuration not stated) -23.3%
CSc1c(-c2ccccc2)nc2ccc(Cl)cc2c1C(=O)O 10.5%
CCC(=O)Nc1ccc(C(=O)OCC(=O)c2ccc(C)c([N+](=O)[O-])c2)cc1 -3.08%
COc1ccc(C(=O)COC(=O)c2ccc(NC(=O)c3ccccc3)cc2)cc1 2.4%
CC(=O)Nc1ccc(Cc2ccc3[nH]c(=O)cc(C)c3c2)cc1 -17% [at 11.4 µM]
CCOc1ccc(C(CC(=O)O)NC(=O)COc2ccccc2)cc1 (configuration not stated) 5.86%
Cc1cnc(CNc2cc(-c3ccc(C(=O)N(C)C)cc3)ncn2)cn1 -0.907%
Cc1ccc2c(c1)N(CCC(=O)NCC1CCCO1)C(=O)CO2 (configuration not stated) -29.1%
CCC(=O)NC(Nc1sc2c(c1C(=O)OC)CCCC2)(C(F)(F)F)C(F)(F)F -5.11%
Cc1cccc(C)c1NC(=O)C(c1ccccc1)N1CCC1=O (configuration not stated) -1.16%
[O-][N+]1(CC[N+]2([O-])CCCCC2)CCCCC1 -3.29% [at 11.4 µM]
C[C@@]12C=CC(=O)C=C1CC[C@@H]1[C@@H]2[C@H](O)C[C@]2(C)[C@@H]1CC[C@]2(O)C(=O)CO -4.7% [at 25.6 µM]
CCCCN1C(=O)CN(CCc2ccccc2)C(=O)C1c1ccc(OC)cc1 (configuration not stated) -13.8%
CCc1ccc(NC(=S)N2CCN(c3cccc(C(F)(F)F)c3)CC2)cc1 -15.9%
O=C(NCc1ccc(F)cc1)C1CCN(S(=O)(=O)N2CCCCC2)CC1 -2.81%
CCC[C@H](Sc1nc(N)nc2nc[nH]c12)C(=O)O -9.79% [at 11.4 µM]
OC[C@@H]1O[C@@H](n2cnc3c(NC4CCCC4)ncnc32)[C@@H](O)[C@H]1O -3.56%
CCCCN(C(=S)Nc1ccccc1)C1CCS(=O)(=O)C1 (configuration not stated) -16.7%
O=C1[C@@H]2[C@H]3[C@H](O)[C@H](O)C/C(=N/OC[C@@H](O)COCc4ccco4)[C@H]3CC[C@H]2C(=O)N1c1ccc(F)cc1F 0.735% [at 11.4 µM]
CC(=O)c1cc2c(cc1NC(=O)CCCC(=O)O)OCO2 -28%
O=C(/C=C/c1cccc([N+](=O)[O-])c1)NCCN1CCOCC1 5.84%
COc1cccc2c1OC[C@@H](CO)[C@H]2N(C)C(=O)Nc1ccc(Cl)cc1Cl 2.57%
Cc1ccc(S(=O)(=O)N2CCN(Cc3ccccc3C(F)(F)F)CC2)cc1 -21.7%

AC50, inactive:
CCCCOC1(c2ccccc2)OC(=O)c2ccccc21 (configuration not stated)
CCOC(=O)C1CCCN(C(=O)CCn2nc(-c3ccccc3)ccc2=O)C1 (configuration not stated)
CCOC(=O)N1CCN(C(=O)c2ccc3nc(SCc4ccc(F)cc4)n(C)c3c2)CC1

AC50, active:
CCCN1CC=C2C(C#N)=C(N)C(C#N)(C#N)C(c3cc(OC)ccc3OC)C2C1 (configuration not stated) 31.6 µM
Nc1c(S(=O)(=O)O)cc(Nc2cccc(S(N)(=O)=O)c2)c2c1C(=O)c1ccccc1C2=O 3.98 µM
CN(C)Cc1ccccc1-c1cncnc1NC1CC1 15.8 µM
O=C(NC(=S)N(CCCCO)C1CCCCC1)c1sc2ccccc2c1Cl 1.26 µM
Cc1cc(OCCNCCO)cc(C)c1Cl 2 µM
CCOC(=O)n1c(=O)n(Cc2c(Cl)cccc2Cl)c2ccccc21 14.1 µM
CN(Cc1ccco1)c1ncnc2ccc(-c3ccccc3C(F)(F)F)cc12 5.01 µM
COc1ccc(CNc2ncnc3ccc(-c4c(C)noc4C)cc23)c(OC)c1 15.8 µM
CC1=C(C(=O)OCc2ccccc2)C(c2ccc(Cl)cc2)NC(=O)N1CCCCCC(=O)O (configuration not stated) 25.1 µM
COc1cc(/C=N/NC(=O)c2cccs2)ccc1OCc1ccccc1 0.794 µM
COc1ccccc1CNc1ccnc(-c2cccc(C#N)c2)n1 0.794 µM
C/C(=N\Nc1nnc(-c2ccccc2)c(-c2ccccc2)n1)c1cccc([N+](=O)[O-])c1 3.55 µM
Cc1cccc(N=C2NN=C(c3ccc4c(c3)OCCO4)CS2)c1 14.1 µM
Cc1noc(C)c1-c1cc(N(C)C)ncn1 3.16 µM
Cc1noc(N)c1C(=O)Nc1ccc(F)cc1 8.91 µM
c1ccc(CNc2ncncc2-c2ccc3c(c2)OCO3)cc1 0.126 µM
O=C(c1cc(Br)ccc1O)c1cc(Br)ccc1O 1 µM
CCOC(=O)c1ccc(-c2ccc(CO)o2)cc1 2.51 µM
Cc1cnc(CNc2cc(-c3cccc(C#N)c3)ncn2)cn1 15.8 µM
CCN(CC)c1ccc(/C=C/c2nc3ccccc3s2)cc1 2.51 µM
c1ccc(CNc2ccnc(-c3ccoc3)n2)cc1 2.51 µM
CC(C)N(CCC(=O)c1ccc2ccccc2c1)Cc1ccccc1 3.98 µM
CN(C)c1ccc(-c2cc(NCc3cccnc3)ncn2)cc1 0.398 µM
COc1cccc(-c2ccc3ncnc(NCc4cccnc4)c3c2)c1 0.251 µM
CN(Cc1ccco1)c1nc(-c2ccccc2C(F)(F)F)nc2ccccc12 2 µM
Cc1cc(-c2cccc([N+](=O)[O-])c2)nc2ccc3ccccc3c12 0.631 µM
Cc1noc(C)c1-c1nccc(NCc2cccs2)n1 0.501 µM
CCc1ccc(-c2csc(NC(=O)C3CCCO3)c2C(=O)OC(C)C)cc1 (configuration not stated) 7.08 µM
CNc1nc(Cl)nc(NC(C)(C)C)n1 8.91 µM
CSc1nc2ccccc2cc1/C=C(\C#N)c1ccccc1 2.82 µM
CC(=O)N[C@@H](c1ccccc1)[C@]1(C)C[C@H]1[C@@H](C)C(=O)Nc1ccc2ccccc2c1 12.6 µM
COc1ccc2c(c1)C(c1ccc([N+](=O)[O-])cc1)=NNC(c1ccco1)=N2 5.01 µM
OCCN(Cc1ccccc1)Cc1cccc(Cl)c1Cl 5.62 µM
CCOC(=O)C1CCCN(c2ncnc3c2cnn3-c2ccc(Cl)cc2)C1 (configuration not stated) 8.91 µM
O=c1[nH]ncc2c3ccccc3n(Cc3ccccc3)c12 1 µM
CCc1ccc2[nH]c(O)c(N=Nc3nc(-c4ccccc4)cs3)c2c1 10 µM
CN(C)c1ccc(NC(=O)c2cccc(N3C(=O)C4C5C=CC(C5)C4C3=O)c2)cc1 (configuration not stated) 2 µM
COC(=O)C1(C)C=C2C(=C(c3ccccc3)C(=O)C2C)CN1 (configuration not stated) 15.8 µM
Cc1ccnc2nc(C(=O)OCC(=O)Nc3ccc4c(c3)OC(F)(F)O4)nn12 8.91 µM
CCCCNC(=O)c1cc2nc3c(c(C(F)(F)F)n2n1)CCc1ccccc1-3 2.51 µM
CCCOc1cc(N)ccc1C(=O)OCCN(CC)CC 12.6 µM
CCCCc1c2ccccc2nc2[nH]c3ccccc3c12 0.2 µM
COc1ccc(C(=O)n2nc(-c3ccccc3)nc2SC)cc1 0.562 µM
COc1ccc(-n2c(N)c(C(=O)NCc3ccco3)sc2=S)cc1 11.2 µM
COc1ccc2c(c1)-c1ccccc1S(=O)(=O)N2C(C)=O 20 µM
O=C(NCCc1ccccc1)c1noc2c1CCc1ccccc1-2 1.26 µM
CN(C)c1ncc2nc(-c3ccc(Cl)cc3)c(=O)n(C)c2n1 1.58 µM
Cc1ccc(S(=O)(=O)NCCn2c(C)cc3ccccc32)cc1 15.8 µM
Brc1ccc(/C=C/C=N/Nc2nc3ccccc3s2)cc1 2.24 µM
O=c1oc(-c2cccs2)nc2ccc(Br)cc12 2.51 µM
N#Cc1cccc(-c2cc(NCc3cccnc3)ncn2)c1 0.0398 µM
Cc1ccc2c(C)nc(Nc3nc(CSc4nc5ccccc5[nH]4)cc(=O)[nH]3)nc2c1 11.2 µM
O=C1NCCc2c1[nH]c1ccccc21 2.82 µM
Cc1cc2ccccc2n1CCNC(=O)c1ccccc1 4.47 µM
CN1CCN(c2ncc3nc(-c4cccs4)c(=O)n(Cc4cccs4)c3n2)CC1 15.8 µM
